Screens as filed in PubChem BioAssay.
IL-2 act – activators of IL-2. activation, % (series mostly up to about 46 µM). IL-2 activation reporter assay, cell-based qHTS; stimulated with anti-CD3/CD4/CD28 beads; in transgenic mouse T cells. actives 0.065% (n = 360,000). AID 652025; also: 0% is about no effect
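Using fluorescent plate cytometry, EGFP and DsRed are detected in transgenic mouse T cells stimulated 18 h at 37 degrees C with antibody-coated beads after 60 min compound pretreatment.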
TRPML1 blocker – blocks the human TRPML1 channel; Q9GZU1; TRPML1-inducible cells, Ca2+ dye fluorescence, FDSS; stronger effect = lower value; inhibition of EC80 agonist-evoked calcium signal; actives 0.02% (n = 390,000); AID 624415; activity change, negative = inhibition, % (concentration not given with the values); in the data active = activity change below about -50%; inconclusive = between about -30% and that limit;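 also: stimulus is agonist 54-4 at its EC80 concentration; % is scaled to controls: 0 for no effect and ±100 for the full control effect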
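Calcium fluorescence in TRPML1-DL cells induced overnight with Tet: a 110 s read after compound pin addition, then a 110 s antagonist read after challenge with 54-4 at 4 uM final (EC80).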
PKM2 act – PKM2 (human) enzyme activation. P14618. purified PKM2, Kinase-Glo ATP luminescence, activation; response scale: 0% is enzyme alone, no compound. Potency, µM (series often up to 57.5 µM), inactives show at the top dose activation, actives largely listed as activators. actives 0.34% (n = 260,000); active = well fitted activation curve with a large enough effect; inconclusive = small, poorly fitted or top-dose-only effect; inactive = no such curve, though single readings can be large or run the other way; also: potency is read from the fitted curve at half-maximal effect; % is scaled to controls: 0 for no effect and ±100 for the full control effect; nearly all actives have a fitted effect of over 55% in size
Target sequence (P14618 whole entry, looked up): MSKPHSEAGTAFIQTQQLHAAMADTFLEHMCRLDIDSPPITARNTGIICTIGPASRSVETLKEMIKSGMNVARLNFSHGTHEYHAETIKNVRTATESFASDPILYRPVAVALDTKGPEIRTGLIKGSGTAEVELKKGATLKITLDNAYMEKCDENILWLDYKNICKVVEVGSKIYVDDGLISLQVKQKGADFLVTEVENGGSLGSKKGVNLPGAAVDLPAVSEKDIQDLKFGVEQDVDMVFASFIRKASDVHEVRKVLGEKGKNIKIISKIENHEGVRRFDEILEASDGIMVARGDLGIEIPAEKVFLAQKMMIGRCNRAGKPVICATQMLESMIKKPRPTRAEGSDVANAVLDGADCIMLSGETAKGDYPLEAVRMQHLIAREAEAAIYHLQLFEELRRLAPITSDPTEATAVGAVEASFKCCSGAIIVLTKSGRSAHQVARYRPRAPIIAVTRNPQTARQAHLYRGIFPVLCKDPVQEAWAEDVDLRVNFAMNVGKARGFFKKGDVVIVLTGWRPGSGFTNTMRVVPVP
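Purified hPK-M2 (>95%) run at intermediate activity with 0.1 mM ADP and 0.5 mM PEP in 50 mM imidazole pH 7.2, KCl, MgCl2; 1 h room temperature. ATP formed read by Kinase-Glo luminescence; normalized to uninhibited and no-enzyme controls.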
BRCA1 expr act – increases BRCA1 expression; MCF7-BRCA1-FFLuc reporter, luminescence, 48 h; response scale: scaled: vehicle 0%, 10 µM genistein 100%; Potency, µM (doses to about 46.1 µM), inactives show top-dose activation, hits mostly activators; actives 1.1% (n = 380,000); active = well fitted activation curve with a large enough effect; inconclusive = small, poorly fitted or top-dose-only effect; inactive = no such curve, though single readings can be large or run the other way; also: potency is read from the fitted curve at half-maximal effect; nearly all actives have a fitted effect of over 80% in size
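MCF7-BRCA1-FFLuc, 2000 cells/well; 2 h attach, 37 °C/5% CO2; compound 48 h; luciferase substrate 15 min; luminescence end-point. Norm. to genistein 10 microM max activation and DMSO; concentration-response curves fitted.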
TSG101-PTAP inh – blocks PTAP/TSG101 interaction to inhibit HIV-1 budding; 340,000 tested, under 10 active; Potency, µM (titrated, usually from 115 µM), inactives show at the top dose activity change, negative = inhibition, usual class: inhibitors; AID 493005; Fluorescence polarization, FITC-PTAP peptide / Tsg101 binding; active = well fitted inhibition curve with a large enough effect in the main read-out, with a control signal flat, not every such curve was filed as active; inconclusive = small, poorly fitted or top-dose-only effect, or effect the other way, or a change in a side signal; inactive = no such curve, though single readings can be large or run the other way; also: potency is read from the fitted curve at half-maximal effect; % of control where 0% means no effect
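Steps: Tsg101 binding domain dispensed (10 uM final), compounds pinned in DMSO, FITC-labeled PTAP-motif peptide added (50 nM final); after 20 min binding at room temperature, polarization measured.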
TRPML1 ag – agonists of human TRPML1 channel | actives 0.12% (n = 410,000) | TRPML1-expressing cells, Ca2+ dye fluorescence, FDSS | activation, % (concentration not given with the values) | AID 624414 | Q9GZU1; also: 0% is about no effect
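TRPML1-DL cells, Tet-induced overnight (~16 h, 37 degrees C), loaded 45-90 min at room temperature with Ca8 no-wash calcium dye plus quencher. FDSS fluorescence: 10 s baseline, compound pin-transfer, 110 s agonist read, then EC80 54-4 (4uM final) and 110 s antagonist read.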
* hit, by the source's call; ? = inconclusive; · = not tested or not shown. A selection: hits, their analogues and other compounds. The true share with any hit is near 1.3%. Rule as the data show it, unless noted: active = activation above about 50%; inconclusive = mostly about 30% to 49%; inactive = weaker than that.

SMILES	IL-2 act	TRPML1 blocker	PKM2 act	BRCA1 expr act	TSG101-PTAP inh	TRPML1 ag
Cc1ccc(O)c(NC(=O)c2ccc3c(c2)C(=O)N(CC(C)C)C3=O)c1	-4	11	-10%	7.9µM*	-2%	-1
CN(C(=O)c1ccc(-c2ccccc2)cc1)C1CCCCC1	-3	-12	·	2.8µM*	-1%	1
Nc1ccccc1SCC(=O)N1CCc2ccccc21	1	3	15%	69%	-3%	2
CCOc1ccccc1C1NC(c2ccc3c(c2)OCO3)=CC(c2ccccc2O)N1 (stereo not given)	·	·	·	9%	·	-1
COc1ccc(NC(=S)NC(=O)c2ccccc2Cl)cc1	0	-9	1%	13µM*	-5%	1
CCCSc1nnc2c(n1)OC(c1sccc1C)Nc1ccccc1-2 (stereo not given)	·	5	·	5%	·	3
CC(C)(C)n1ncc2c(=O)n(Cc3ccc(OC(F)(F)F)cc3)cnc21	·	46	·	·	·	0
Cc1onc(-c2ccccc2)c1C(=O)NNC(=S)NC(=O)c1ccc(Br)cc1	0	24	4%	-67%	-4%	?
Clc1ccccc1/C=N/NC1=Nc2cccc3cccc1c23	244*	18	-4%	-24%	-12%	3
O=C1O[C@@H](c2ccccc2)C[C@@H](O)[C@H](O)CCCCc2ccccc21	0	·	·	-6%	·	-1
CC(=O)c1ccc(NC(=O)CCc2c(C)nn(-c3ccc4nncn4n3)c2C)cc1	·	9	·	·	·	1
CCOc1ccccc1-n1c(=S)sc2c(=O)n(-c3ccc(C)cc3)c(=S)[nH]c21	3	?	-5%	43%	2%	66*
Fc1ccc(CSc2nnc(-c3ccccn3)o2)cc1	1	·	7%	4µM*	-1%	·
CCOc1ccc(CCNC(=O)NCc2noc3ccc(C)cc23)cc1	·	-6	·	·	·	1
Clc1ccccc1OCCn1nnc2ccccc21	-1	1	3%	11µM*	0%	0
COc1ccc(NC(=O)C2CCN(S(=O)(=O)c3ccc4c(c3)CCCC(=O)N4)CC2)c(OC)c1	·	0	·	2%	·	1
Cc1ccccc1Cn1c(=O)n(-c2ccc(Cl)cc2)c(=O)c2c3c(sc21)CCCC3	·	1	·	14%	·	0
CCc1cccc2c(C(O)(c3c[nH]c4c(CC)cccc34)c3c[nH]c4c(CC)cccc34)c[nH]c12	·	·	·	·	·	0
Cc1ccc(NC(=O)c2cn(-c3ccccc3)nc2-c2ccccc2)cc1	·	2	·	·	·	4
Cc1ccc2nccc(/C=C/c3ccc(N(C)C)cc3)c2c1	·	·	·	·	·	22
Nc1nc(-c2ccccc2Cl)cs1	2	12	·	10µM*	-1%	0
O=C(CCSc1ccccc1)NCCSCc1ccccc1	2	-11	-4%	4%	-1%	3
Nc1ccc2cc3[nH]c4cc(N)ccc4c3nc2c1	424*	-15	·	-76%	?	29
N#C/C(=C\c1ccc(-c2ccc([N+](=O)[O-])cc2)o1)C(=O)Nc1nc(-c2cccs2)cs1	0	-101*	0%	1%	1%	0
CCCCC(CC)CNC(=O)c1ccc2c(=O)n(CCOC)c(=O)[nH]c2c1 (stereo not given)	·	-18	·	-6%	·	1
SMILES	IL-2 act	TRPML1 blocker	PKM2 act	BRCA1 expr act	TSG101-PTAP inh	TRPML1 ag
CCOC(=O)Cc1c(C)nc2c(-c3cccc(Br)c3)cnn2c1C	0	25	0%	-46%	-6%	1
O=C1S/C(=C/c2ccc(N3CCOCC3)o2)C(=O)N1Cc1ccc(F)cc1	8	-14	2µM*	16%	?	20
CC(C)(C)N1CC(C(=O)Nc2ccc(S(=O)(=O)N3CCCCC3)cc2)CC1=O (stereo not given)	2	20	·	6%	-9%	1
Cc1ccc(-c2nn(-c3ccccc3)cc2CO)o1	0	-8	22%	3.5µM*	-6%	5
CCN(CC)c1ccc2c(c1)OC(N)=C(C#N)C2c1cccnc1 (stereo not given)	?	6	5%	?	?	70*
O=C1/C(=C/c2ccc(N3CCCC3)cc2)NC(=S)N1C1CC1	16	-9	4%	0%	?	50*
COc1ccc2oc(=N)c(C(=O)Nc3ccccc3Cl)cc2c1	-1	-13	8%	4.5µM*	-2%	-1
C/C(=N\NC(=O)c1csc(C)c1C)c1ccco1	2	5	1%	-2%	-5%	-1
O=C(NC(=S)NCCO)c1sc2ccccc2c1Cl	2	-1	?	11µM*	-3%	0
CCOC(=O)c1sc(Nc2ccccc2Cl)nc1C	-1	2	-3%	8.9µM*	-5%	0
Cc1cc(N2CCCC2)ccc1/C=C1\NC(=S)N(C)C1=O	9	-7	2%	42%	?	28
CS/C(N)=N/N=C/c1ccc([N+](=O)[O-])cc1	-2	6	-1%	11µM*	-2%	2
CCn1cc(C=C2C(=O)c3ccccc3C2=O)c2ccccc21	108*	-9	1%	-20%	?	8
CN(C)c1cccc(C(=O)Nc2cccc(S(=O)(=O)NC3=NCCC3)c2)c1	-3	20	-1%	4µM*	-2%	0
O=C(NC1=NCCS1)c1ccccc1Br	1	-8	·	18%	-1%	0
CC(=O)n1c2ccccc2c2ccccc21	2	6	1%	-2%	-5%	1
NC(=O)C1CCN(Cc2ccc(OCc3ccccc3)cc2)CC1	0	-3	-2%	11µM*	0%	1
Cc1ccc2nc(-c3ccc(Cl)c(NC(=O)COc4ccc(C(C)C)cc4)c3)oc2c1	·	-20	·	·	·	0
N=C1/C(=C/c2coc3ccccc3c2=O)C(=O)N=C2SC(c3ccco3)=NN12	1	-16	13%	-29%	?	81*
Fc1ccccc1Cn1nnc2c(NCCc3ccccn3)ncnc21	-1	-13	13µM*	2%	-1%	0
O=C(Cc1cccs1)NCc1cccs1	0	10	0%	37%	-6%	0
O=C(Nc1ccccc1F)c1ccc(Br)o1	0	-2	-11%	11%	-2%	-1
O=C(Nc1ccc(OCC(=O)N2CCOCC2)cc1)Nc1cccc(Cl)c1	0	-1	-1%	28%	-2%	0
C[C@H](O)[C@@H]1CN2CCc3c([nH]c4ccccc34)[C@@H]2C[C@@H]1N(C)Cc1cc(Cl)cc(Cl)c1	-3	-4	·	-42%	·	69*
